target: Insulin-like growth factor 1 receptor (Homo sapiens) (UniProt P08069); settings: at 0.1 µM
Sequence (P08069 31-736 limits assumed): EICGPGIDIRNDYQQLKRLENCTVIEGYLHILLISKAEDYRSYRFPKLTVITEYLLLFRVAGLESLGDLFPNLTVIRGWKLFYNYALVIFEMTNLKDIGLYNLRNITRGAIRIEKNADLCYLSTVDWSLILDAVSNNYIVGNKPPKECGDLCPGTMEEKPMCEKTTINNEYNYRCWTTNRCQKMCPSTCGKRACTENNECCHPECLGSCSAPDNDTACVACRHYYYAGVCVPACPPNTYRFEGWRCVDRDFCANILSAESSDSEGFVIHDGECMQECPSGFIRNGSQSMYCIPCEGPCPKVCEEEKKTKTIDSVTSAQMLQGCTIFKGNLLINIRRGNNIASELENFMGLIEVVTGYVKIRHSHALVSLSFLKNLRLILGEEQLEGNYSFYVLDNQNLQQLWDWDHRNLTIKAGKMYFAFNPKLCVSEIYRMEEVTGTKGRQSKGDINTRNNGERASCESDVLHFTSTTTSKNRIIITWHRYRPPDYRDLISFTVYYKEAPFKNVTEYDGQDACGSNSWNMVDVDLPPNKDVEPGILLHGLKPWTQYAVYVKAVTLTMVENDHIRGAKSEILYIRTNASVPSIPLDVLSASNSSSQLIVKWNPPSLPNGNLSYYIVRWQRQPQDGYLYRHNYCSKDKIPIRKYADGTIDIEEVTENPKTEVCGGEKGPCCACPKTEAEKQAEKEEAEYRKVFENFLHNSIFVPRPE
Sequence (P08069 741-1367 limits assumed): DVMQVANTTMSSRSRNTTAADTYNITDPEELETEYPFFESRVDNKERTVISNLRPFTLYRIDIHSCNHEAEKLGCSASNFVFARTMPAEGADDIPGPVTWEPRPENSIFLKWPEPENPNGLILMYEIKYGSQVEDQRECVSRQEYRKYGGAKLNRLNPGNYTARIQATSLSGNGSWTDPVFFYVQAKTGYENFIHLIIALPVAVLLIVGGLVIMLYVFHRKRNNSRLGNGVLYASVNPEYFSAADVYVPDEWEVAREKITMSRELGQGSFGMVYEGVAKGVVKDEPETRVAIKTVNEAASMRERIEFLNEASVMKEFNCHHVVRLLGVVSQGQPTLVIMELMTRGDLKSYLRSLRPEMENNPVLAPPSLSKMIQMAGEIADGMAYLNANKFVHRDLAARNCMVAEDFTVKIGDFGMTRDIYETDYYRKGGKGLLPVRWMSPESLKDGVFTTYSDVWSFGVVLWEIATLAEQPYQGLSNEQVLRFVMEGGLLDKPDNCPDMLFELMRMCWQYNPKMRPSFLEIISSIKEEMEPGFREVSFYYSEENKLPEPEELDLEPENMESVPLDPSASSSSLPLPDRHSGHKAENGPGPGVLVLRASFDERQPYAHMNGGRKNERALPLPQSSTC

Structure (SMILES)	inhibition
ON=C1CCc2cc(-c3nc(C4CCNCC4)[nH]c3-c3ccncc3)ccc21	-1.78%
CS(=O)(=O)Nc1cccc(-c2ccc3c(NC(=O)C4CC4)n[nH]c3c2)c1	1.3%
NS(=O)(=O)c1ccc(-c2cc3ccncc3cc2OCc2ccccc2)cc1	1.47%
[O-][S+]1CCN(Cc2ccc(-c3ccc4ncnc(Nc5ccc(OCc6ccccc6)c(Cl)c5)c4c3)o2)CC1	14.4%
N#Cc1c(NC(=O)c2ccccc2F)sc2c1CCCC2	-4.1%
COc1cc2ncn(-c3cc(OCc4ccccc4S(C)(=O)=O)c(C#N)s3)c2cc1OC	4.3%
NC(=O)c1cccc(Nc2nccc(Nc3cccc(F)c3)n2)c1	1.8%
CN(C)C(=O)O[C@H]1CN[C@H](C#Cc2cc3ncnc(Nc4ccc(OCc5cccc(F)c5)c(Cl)c4)c3s2)C1	3.22%
Cc1ccc(NC(=O)CC2CC2)cc1-c1ccc(C(=O)NCC2CC2)cc1	1.36%
CN(C)c1cc2c(Nc3ccc4c(cnn4Cc4ccccc4)c3)ncnc2cn1	0.45%
CN(c1ccc(NC(=O)Nc2ccc(OC(F)(F)F)cc2)cc1)c1ccnc(Nc2cccc(S(N)(=O)=O)c2)n1	-1.04%
CCS(=O)(=O)c1ccc(OC)c(Nc2ncc(-c3cccc(OC)c3)o2)c1	2.1%
COc1cc(Nc2nccc(-c3cnn4ncccc34)n2)cc(OC)c1	13.8%
O=C1Nc2ccc(-c3cccnc3)cc2C1=Cc1cc(Br)c(O)c(Br)c1	3.8%
CN(C)C(=O)O[C@@H]1CN[C@@H](C#Cc2cc3ncnc(Nc4ccc(OCc5cccc(F)c5)c(Cl)c4)c3s2)C1	-0.74%
Cc1nc(-c2ccccc2)n2nc(NCCCN3CCOCC3)ncc12	3.15%
COc1cc(/C=N/Nc2ncnc3c2cnn3C(C)C)ccc1O	9.1%

Structure (SMILES)	inhibition
COc1cccc(-n2nc(C)c3c(N/N=C(\C)c4ccncc4)ncnc32)c1	-0.28%
Cc1ccc2c(-c3ccnc(Nc4ccc5c(c4)OCCO5)n3)c(-c3ccc(C(F)(F)F)cc3)nn2n1	-4.21%
COc1cc2ncnc(Nc3ccc4c(cnn4Cc4ccccc4)c3)c2cc1OC	-1.14%
Cc1ccc2c(-c3ccnc(Nc4cccc(C(F)(F)F)c4)n3)c(-c3ccccc3)nn2n1	2.54%
Cc1cc(O)cc(C)c1/C=C/c1cncc(C(=O)N(C)C)c1	2.54%
Nc1ccc(C#Cc2cncnc2Nc2ccc(OCc3cccc(F)c3)c(Cl)c2)cc1	1.78%
Nc1nccc(-c2c(-c3ccc(F)cc3)ncn2CCCN2CCOCC2)n1	9.8%
N#Cc1cccc(Nc2nccc(-c3cnn4ncccc34)n2)c1	8.04%
NC(=O)c1sc(-n2cnc3ccccc32)cc1OCc1ccccc1Br	1.53%
CCS(=O)(=O)c1ccc(OC)c(Nc2nccc(N(C)c3ccc4c(C)n[nH]c4c3)n2)c1	12.5%
O=C(Nc1ccc(Oc2ccc3[nH]c(NC(=O)c4ccco4)nc3c2)cc1)Nc1cc(C(F)(F)F)ccc1F	-8.65%
COC(=O)c1ccc2c(c1)C(=Cc1cc(Br)c(O)c(Br)c1)C(=O)N2	3.29%
CCOc1nccc2c1nc(-c1nonc1N)n2CC	7.26%
COC(=O)Nc1nc2cc(Oc3ccc(NC(=O)Nc4cccc(Br)c4)cc3)ccc2[nH]1	3.08%
CCn1c(-c2nonc2N)nc2c(C#CC(C)(C)O)nc(OCCNC)cc21	5.39%
NS(=O)(=O)c1cccc(-c2cc3ccncc3cc2OCc2ccccc2)c1	9.68%
NS(=O)(=O)c1ccc(N/N=C2\C(=O)Nc3ccc(Cl)cc32)cc1	6.7%

target: Insulin-like growth factor 1 receptor (Homo sapiens) (UniProt P08069); settings: at 1 µM

Structure (SMILES)	inhibition
ON=C1CCc2cc(-c3nc(C4CCNCC4)[nH]c3-c3ccncc3)ccc21	-0.56%
CS(=O)(=O)Nc1cccc(-c2ccc3c(NC(=O)C4CC4)n[nH]c3c2)c1	-1.63%
NS(=O)(=O)c1ccc(-c2cc3ccncc3cc2OCc2ccccc2)cc1	2.17%
[O-][S+]1CCN(Cc2ccc(-c3ccc4ncnc(Nc5ccc(OCc6ccccc6)c(Cl)c5)c4c3)o2)CC1	10.7%
N#Cc1c(NC(=O)c2ccccc2F)sc2c1CCCC2	0.01%
COc1cc2ncn(-c3cc(OCc4ccccc4S(C)(=O)=O)c(C#N)s3)c2cc1OC	5.83%
NC(=O)c1cccc(Nc2nccc(Nc3cccc(F)c3)n2)c1	20.9%
CN(C)C(=O)O[C@H]1CN[C@H](C#Cc2cc3ncnc(Nc4ccc(OCc5cccc(F)c5)c(Cl)c4)c3s2)C1	2.88%
Cc1ccc(NC(=O)CC2CC2)cc1-c1ccc(C(=O)NCC2CC2)cc1	2.09%
CN(C)c1cc2c(Nc3ccc4c(cnn4Cc4ccccc4)c3)ncnc2cn1	2.94%
CN(c1ccc(NC(=O)Nc2ccc(OC(F)(F)F)cc2)cc1)c1ccnc(Nc2cccc(S(N)(=O)=O)c2)n1	0.46%
CCS(=O)(=O)c1ccc(OC)c(Nc2ncc(-c3cccc(OC)c3)o2)c1	4.95%
COc1cc(Nc2nccc(-c3cnn4ncccc34)n2)cc(OC)c1	65.4%
O=C1Nc2ccc(-c3cccnc3)cc2C1=Cc1cc(Br)c(O)c(Br)c1	4.14%
CN(C)C(=O)O[C@@H]1CN[C@@H](C#Cc2cc3ncnc(Nc4ccc(OCc5cccc(F)c5)c(Cl)c4)c3s2)C1	0%
Cc1nc(-c2ccccc2)n2nc(NCCCN3CCOCC3)ncc12	1.6%
COc1cc(/C=N/Nc2ncnc3c2cnn3C(C)C)ccc1O	7.79%

Structure (SMILES)	inhibition
COc1cccc(-n2nc(C)c3c(N/N=C(\C)c4ccncc4)ncnc32)c1	0.73%
Cc1ccc2c(-c3ccnc(Nc4ccc5c(c4)OCCO5)n3)c(-c3ccc(C(F)(F)F)cc3)nn2n1	0.39%
COc1cc2ncnc(Nc3ccc4c(cnn4Cc4ccccc4)c3)c2cc1OC	-0.72%
Cc1ccc2c(-c3ccnc(Nc4cccc(C(F)(F)F)c4)n3)c(-c3ccccc3)nn2n1	4.76%
Cc1cc(O)cc(C)c1/C=C/c1cncc(C(=O)N(C)C)c1	5.15%
Nc1ccc(C#Cc2cncnc2Nc2ccc(OCc3cccc(F)c3)c(Cl)c2)cc1	-0.29%
Nc1nccc(-c2c(-c3ccc(F)cc3)ncn2CCCN2CCOCC2)n1	8.95%
N#Cc1cccc(Nc2nccc(-c3cnn4ncccc34)n2)c1	38.2%
NC(=O)c1sc(-n2cnc3ccccc32)cc1OCc1ccccc1Br	3.04%
CCS(=O)(=O)c1ccc(OC)c(Nc2nccc(N(C)c3ccc4c(C)n[nH]c4c3)n2)c1	12.5%
O=C(Nc1ccc(Oc2ccc3[nH]c(NC(=O)c4ccco4)nc3c2)cc1)Nc1cc(C(F)(F)F)ccc1F	-5.27%
COC(=O)c1ccc2c(c1)C(=Cc1cc(Br)c(O)c(Br)c1)C(=O)N2	2.72%
CCOc1nccc2c1nc(-c1nonc1N)n2CC	7.09%
COC(=O)Nc1nc2cc(Oc3ccc(NC(=O)Nc4cccc(Br)c4)cc3)ccc2[nH]1	2.4%
CCn1c(-c2nonc2N)nc2c(C#CC(C)(C)O)nc(OCCNC)cc21	3.53%
NS(=O)(=O)c1cccc(-c2cc3ccncc3cc2OCc2ccccc2)c1	10.4%
NS(=O)(=O)c1ccc(N/N=C2\C(=O)Nc3ccc(Cl)cc32)cc1	4.64%

— ChEMBL document CHEMBL1961873, “Compounds: GSK PKIS; Assays: Nanosyn kinase panel” (2012)
